Drawing on ChEMBL document CHEMBL5308504, “Tm Shift (DSF) assay results for EUbOPEN Chemogenomics Library” (2023), this text covers ΔTm for 39 molecules.

Molecules are shown by their SMILES. Several values for one entry are separate records, joined by “and”; a condition that tells them apart may be missing. Equal entries are not always repeated.

Usually ΔTm stands for the shift of the melting midpoint relative to a reference.

Glycogen synthase kinase-3 beta (Homo sapiens), sequence (P49841 whole entry, looked up): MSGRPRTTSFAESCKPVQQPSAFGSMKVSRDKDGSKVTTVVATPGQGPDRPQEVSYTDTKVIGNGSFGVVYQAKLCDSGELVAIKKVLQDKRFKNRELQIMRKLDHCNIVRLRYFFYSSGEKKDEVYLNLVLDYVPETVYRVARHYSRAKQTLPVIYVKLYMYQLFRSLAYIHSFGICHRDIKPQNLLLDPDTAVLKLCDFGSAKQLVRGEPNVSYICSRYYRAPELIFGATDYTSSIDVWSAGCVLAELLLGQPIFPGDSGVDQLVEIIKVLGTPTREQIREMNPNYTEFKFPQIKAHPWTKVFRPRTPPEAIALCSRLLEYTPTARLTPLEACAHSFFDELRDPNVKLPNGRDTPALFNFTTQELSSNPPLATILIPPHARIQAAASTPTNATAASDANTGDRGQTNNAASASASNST

The target in the first assay is Casein kinase I isoform delta (Homo sapiens) (UniProt P48730). To be noted: Compound concentration 20.0 uM, Protein concentration 2.0 uM, Result type QC Liability.
Casein kinase I isoform delta (Homo sapiens), sequence (P48730 whole entry, looked up, canonical isoform): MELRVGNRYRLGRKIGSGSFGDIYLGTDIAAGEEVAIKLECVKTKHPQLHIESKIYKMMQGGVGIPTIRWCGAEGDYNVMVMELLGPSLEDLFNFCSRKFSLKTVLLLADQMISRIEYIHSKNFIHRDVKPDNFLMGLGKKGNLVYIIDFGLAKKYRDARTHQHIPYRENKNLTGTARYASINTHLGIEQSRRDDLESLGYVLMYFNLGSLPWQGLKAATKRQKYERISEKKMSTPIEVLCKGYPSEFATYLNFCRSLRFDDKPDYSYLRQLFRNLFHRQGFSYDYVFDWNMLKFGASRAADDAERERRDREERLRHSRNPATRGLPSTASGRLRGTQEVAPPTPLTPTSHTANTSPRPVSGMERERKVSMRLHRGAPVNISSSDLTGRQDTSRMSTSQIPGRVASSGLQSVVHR
For `Cc1nc2cccnc2n2c(-c3cc(C(C)(C)O)ncc3Cl)nnc12`, the shift in melting temperature (ΔTm) was determined as 0.33 °C.

For `CN1CCC(C#N)(NC(=O)[C@@H](NC(=O)N2CCOCC2)C(C)(C)C)CC1`, the ΔTm was 0.3 °C.

`N#Cc1c(SCc2csc(-c3ccc(Cl)cc3)n2)nc(N2CCCC2)c(C#N)c1-c1ccc(OCCO)cc1`: the ΔTm was -2.01 °C.

For the molecule `COc1ccc(CC[C@@H](OC(=O)[C@@H]2CCCCN2C(=O)[C@H](c2cc(OC)c(OC)c(OC)c2)C2CCCCC2)c2cccc(OCCN3CCOCC3)c2)cc1OC`, the ΔTm was -2.54 °C.

As to `Fc1ccc(-c2nc(-c3c(F)cccc3F)[nH]c2-c2ccncc2)cc1`, the ΔTm was 6.41 °C.

For `Cc1ncc(C(=O)Nc2cc(C(C)(C)C)on2)cc1-n1cc(-c2cnn(C)c2C)nn1`, the ΔTm came out at 2.28 °C.

For the molecule `C[C@@]1(Cc2ccc(C#N)cc2)C(=O)N(c2cc(Cl)cc(Cl)c2)c2ncc(C(=O)NC3(c4nc(C5CCC5)no4)CC3)n21`, the ΔTm turned out to be 3.08 °C.

Regarding `O=C(O)c1cccc(C2=C(c3cc(Cl)ccc3OCc3ccc(F)cc3F)CCC2)n1`, the ΔTm was -0.59 °C.

On to `Cc1cc(-c2ccnc(Nc3cnn(C)c3)n2)ccc1CNC(=O)N1CC(OC(C)C)C1`, for which the ΔTm was 0.77 °C.

For `CN[C@@H](C)C(=O)N[C@H](C(=O)N1CCC[C@H]1C(=O)Nc1sc(-c2ncco2)nc1-c1ccccc1)C1CCCCC1`, the thermal shift (ΔTm) was -0.13 °C.

Regarding `Fc1ccc(-c2nc(-c3ccc4ccccc4c3F)[nH]c2-c2ccncc2)cc1`, the ΔTm stood at 4.6 °C.

Turning to `CN(CC(=O)Nc1ccc(F)c(F)c1F)C(=O)c1ccc2c(c1)OCCO2`, the thermal shift (ΔTm) turned out to be 0.08 °C.

As to `Cc1n[nH]c2ncc(C(=O)N3CCC[C@H]3c3ccc(Cl)cc3)cc12`, the ΔTm was determined as 0.12 °C.

Consider `N[C@@H]1CCCC[C@H]1Oc1ccc2ncc(-c3cc4ccccc4o3)n2n1`, for which the ΔTm is 1.01 °C.

In the case of `Cc1cc(CN)cc(C)c1-c1ncn(C)c1-c1ccnc2cc(F)ccc12`, the ΔTm amounted to 0.37 °C.

Consider `CN1CCN(c2ccc(/C=C(\C#N)c3ccccc3Br)cc2)CC1`, for which the ΔTm was 0.85 °C.

Regarding `N#C/C(=C\c1ccc(O)c(O)c1)C(=O)OCCc1cccs1`, the ΔTm was determined as 2.15 °C.

`C[C@@H]1CC(=O)N(C2CC2)N=C1c1ccc(NC(=O)N2Cc3ccncc3C2)cc1`: the ΔTm stood at 0.2 °C.

With `CC(C)N(C(=O)C1CCOCC1)c1cc(F)c(Oc2ncc(Cn3nccn3)cc2C(F)(F)F)cc1C(=O)O`, the ΔTm was 0.07 °C.

As for `CCOC(=O)N1CCC(CN(Cc2ccc(Cl)cc2)Cc2ccc([N+](=O)[O-])s2)C1` (stereo not drawn), the ΔTm amounted to 1.17 °C.

Regarding `CNC(=O)c1c[nH]c2ccc(Nc3nccc(-c4ccccn4)n3)cc12`, the ΔTm is 0.6 °C.

With `CC(=O)c1c(C)c2cnc(Nc3ccc(N4CCNCC4)cn3)nc2n(C2CCCC2)c1=O`, the ΔTm is 0.19 °C and 0.01 °C.

On to `O=C(CCCN1CCC(O)(c2ccc(Cl)cc2)CC1)c1ccc(F)cc1`, for which the ΔTm turned out to be 0.25 °C.

As for `Cc1csc(S(=O)(=O)N(CC(C)C)c2cc3c(cc2OCc2ccc(C(=O)O)cc2)CCC3)n1`, the thermal shift (ΔTm) was -0.34 °C.

Consider `Cc1c(-c2c(F)cc(C(N)=O)c3[nH]c4c(c23)CC[C@H](C(C)(C)O)C4)cccc1-n1c(=O)c2cccc(F)c2n(C)c1=O`, for which the ΔTm turned out to be 0.11 °C.

In the case of `COc1ccc(CSc2nnc(-c3ccc4ncsc4c3)o2)cc1C(F)(F)F`, the ΔTm is -10.2 °C.

For the molecule `COc1cc(N2CCN(C)CC2)ccc1Nc1ncc2c(n1)N(C)c1ccccc1C(=O)N2CC(F)(F)F`, the ΔTm came out at 0.47 °C.

Turning to `COCc1nc2cnc3cc(-c4c(C)noc4C)c(OC[C@H]4CCNC4)cc3c2n1[C@H](C)c1ccccc1`, the ΔTm turned out to be 0.07 °C.

Turning to `CCCCC(C)(O)C/C=C/[C@H]1[C@H](O)CC(=O)[C@@H]1CCCCCCC(=O)O` (stereo partly drawn), the ΔTm is -0.02 °C.

Consider `O=C(O)CCCc1cc2cc(Cl)ccc2n1S(=O)(=O)c1ccc2ncsc2c1`, for which the ΔTm was 1.03 °C.

With `CCc1c(-c2ccc3[nH]ncc3c2)cnc(N)c1-c1ccc(O)cc1`, the ΔTm worked out at 1.28 °C.

Turning to `Cc1sc(C(=O)c2cncnc2N[C@@H]2C[C@H](COS(N)(=O)=O)[C@@H](O)C2)cc1[C@@H]1NCCc2ccc(Cl)cc21`, the thermal shift (ΔTm) was -0.59 °C.

Consider `Cc1cccc(-c2nn3c(c2-c2ccnc4ccc(C(N)=O)cc24)CCC3)n1`, for which the ΔTm is 3.53 °C.

Regarding `Cc1nc(-c2ccc(C(F)(F)F)cc2)sc1C(=O)NCc1ccc(OC(C)(C)C(=O)O)cc1`, the ΔTm was found to be 0.63 °C.

Take `Nc1nc(-c2nn(Cc3ccccc3F)c3ncccc23)ncc1C1CC1`: the thermal shift (ΔTm) was 0.44 °C.

Regarding `Cc1cc(CN(CC(=O)Nc2ccc(Cl)cc2Cl)C2CCCCC2)ccc1OCC(=O)O`, the ΔTm was -0.47 °C.

For `NCC1CCC(CNc2nc(NCc3ccccc3OC(F)(F)F)ncc2[N+](=O)[O-])CC1` (stereo not drawn), the ΔTm amounted to 0.19 °C.

As for `COc1ncc(-c2cc(-c3ncc(CN4C[C@@H](C)O[C@@H](C)C4)o3)c3cn[nH]c3c2)cc1NS(C)(=O)=O`, the ΔTm came out at 0.38 °C.

In the case of `CN(C)C(=O)c1sc2nc(N3CCC(S(C)(=O)=O)CC3)cc(C(F)(F)F)c2c1N`, the ΔTm was 0.2 °C and 0.17 °C.

A further assay has as its target Glycogen synthase kinase-3 beta (Homo sapiens) (UniProt P49841). To be noted: Compound concentration 20.0 uM, Protein concentration 2.0 uM, Result type QC Liability.
Turning to `Cc1nc2cccnc2n2c(-c3cc(C(C)(C)O)ncc3Cl)nnc12`, the ΔTm is -0.45 °C.

With `CN1CCC(C#N)(NC(=O)[C@@H](NC(=O)N2CCOCC2)C(C)(C)C)CC1`, the ΔTm was -0.75 °C.

Take `N#Cc1c(SCc2csc(-c3ccc(Cl)cc3)n2)nc(N2CCCC2)c(C#N)c1-c1ccc(OCCO)cc1`: the ΔTm stood at 0 °C.

Regarding `COc1ccc(CC[C@@H](OC(=O)[C@@H]2CCCCN2C(=O)[C@H](c2cc(OC)c(OC)c(OC)c2)C2CCCCC2)c2cccc(OCCN3CCOCC3)c2)cc1OC`, the ΔTm is -2.19 °C.

Turning to `Fc1ccc(-c2nc(-c3c(F)cccc3F)[nH]c2-c2ccncc2)cc1`, the ΔTm amounted to 7.77 °C.

Turning to `Cc1ncc(C(=O)Nc2cc(C(C)(C)C)on2)cc1-n1cc(-c2cnn(C)c2C)nn1`, the ΔTm was -0.79 °C.

Consider `C[C@@]1(Cc2ccc(C#N)cc2)C(=O)N(c2cc(Cl)cc(Cl)c2)c2ncc(C(=O)NC3(c4nc(C5CCC5)no4)CC3)n21`, for which the ΔTm is 10.7 °C.

On to `O=C(O)c1cccc(C2=C(c3cc(Cl)ccc3OCc3ccc(F)cc3F)CCC2)n1`, for which the ΔTm stood at 0 °C.

For the molecule `Cc1cc(-c2ccnc(Nc3cnn(C)c3)n2)ccc1CNC(=O)N1CC(OC(C)C)C1`, the ΔTm was determined as 0.38 °C.

With `CN[C@@H](C)C(=O)N[C@H](C(=O)N1CCC[C@H]1C(=O)Nc1sc(-c2ncco2)nc1-c1ccccc1)C1CCCCC1`, the thermal shift (ΔTm) was -0.9 °C.

As to `Fc1ccc(-c2nc(-c3ccc4ccccc4c3F)[nH]c2-c2ccncc2)cc1`, the ΔTm was 8.59 °C.

On to `CN(CC(=O)Nc1ccc(F)c(F)c1F)C(=O)c1ccc2c(c1)OCCO2`, for which the ΔTm was -0.75 °C.

Turning to `Cc1n[nH]c2ncc(C(=O)N3CCC[C@H]3c3ccc(Cl)cc3)cc12`, the ΔTm is 7.82 °C.

Regarding `N[C@@H]1CCCC[C@H]1Oc1ccc2ncc(-c3cc4ccccc4o3)n2n1`, the ΔTm worked out at 4.43 °C.

Consider `Cc1cc(CN)cc(C)c1-c1ncn(C)c1-c1ccnc2cc(F)ccc12`, for which the ΔTm was -0.11 °C.

Consider `CN1CCN(c2ccc(/C=C(\C#N)c3ccccc3Br)cc2)CC1`, for which the ΔTm was -0.47 °C.

For the molecule `N#C/C(=C\c1ccc(O)c(O)c1)C(=O)OCCc1cccs1`, the ΔTm amounted to 0.01 °C.

As to `C[C@@H]1CC(=O)N(C2CC2)N=C1c1ccc(NC(=O)N2Cc3ccncc3C2)cc1`, the ΔTm was -0.86 °C.

Consider `CC(C)N(C(=O)C1CCOCC1)c1cc(F)c(Oc2ncc(Cn3nccn3)cc2C(F)(F)F)cc1C(=O)O`, for which the ΔTm was -0.83 °C.

With `CCOC(=O)N1CCC(CN(Cc2ccc(Cl)cc2)Cc2ccc([N+](=O)[O-])s2)C1` (stereo not drawn), the ΔTm is -0.64 °C.

With `CNC(=O)c1c[nH]c2ccc(Nc3nccc(-c4ccccn4)n3)cc12`, the ΔTm came out at 2.67 °C.

As for `CC(=O)c1c(C)c2cnc(Nc3ccc(N4CCNCC4)cn3)nc2n(C2CCCC2)c1=O`, the ΔTm is 0.23 °C and 0.63 °C.

Consider `O=C(CCCN1CCC(O)(c2ccc(Cl)cc2)CC1)c1ccc(F)cc1`, for which the thermal shift (ΔTm) is -0.66 °C.

With `Cc1csc(S(=O)(=O)N(CC(C)C)c2cc3c(cc2OCc2ccc(C(=O)O)cc2)CCC3)n1`, the ΔTm amounted to 0 °C.

For `Cc1c(-c2c(F)cc(C(N)=O)c3[nH]c4c(c23)CC[C@H](C(C)(C)O)C4)cccc1-n1c(=O)c2cccc(F)c2n(C)c1=O`, the ΔTm turned out to be 0.79 °C.

With `COc1ccc(CSc2nnc(-c3ccc4ncsc4c3)o2)cc1C(F)(F)F`, the ΔTm is -9.01 °C.

Consider `COc1cc(N2CCN(C)CC2)ccc1Nc1ncc2c(n1)N(C)c1ccccc1C(=O)N2CC(F)(F)F`, for which the ΔTm was -0.83 °C.

Turning to `COCc1nc2cnc3cc(-c4c(C)noc4C)c(OC[C@H]4CCNC4)cc3c2n1[C@H](C)c1ccccc1`, the ΔTm is -0.83 °C.

On to `CCCCC(C)(O)C/C=C/[C@H]1[C@H](O)CC(=O)[C@@H]1CCCCCCC(=O)O` (stereo partly drawn), for which the ΔTm stood at 0.33 °C.

`O=C(O)CCCc1cc2cc(Cl)ccc2n1S(=O)(=O)c1ccc2ncsc2c1`: the ΔTm is -2.46 °C.

Consider `CCc1c(-c2ccc3[nH]ncc3c2)cnc(N)c1-c1ccc(O)cc1`, for which the ΔTm stood at 1.03 °C.

On to `Cc1sc(C(=O)c2cncnc2N[C@@H]2C[C@H](COS(N)(=O)=O)[C@@H](O)C2)cc1[C@@H]1NCCc2ccc(Cl)cc21`, for which the shift in melting temperature (ΔTm) came to 0.3 °C.

Turning to `Cc1cccc(-c2nn3c(c2-c2ccnc4ccc(C(N)=O)cc24)CCC3)n1`, the ΔTm worked out at 3.04 °C.

For `Cc1nc(-c2ccc(C(F)(F)F)cc2)sc1C(=O)NCc1ccc(OC(C)(C)C(=O)O)cc1`, the ΔTm is -0.64 °C.

In the case of `Nc1nc(-c2nn(Cc3ccccc3F)c3ncccc23)ncc1C1CC1`, the ΔTm is -0.21 °C.

For the molecule `Cc1cc(CN(CC(=O)Nc2ccc(Cl)cc2Cl)C2CCCCC2)ccc1OCC(=O)O`, the ΔTm was -3.13 °C.

Turning to `NCC1CCC(CNc2nc(NCc3ccccc3OC(F)(F)F)ncc2[N+](=O)[O-])CC1` (stereo not drawn), the ΔTm turned out to be 3.29 °C.

Turning to `COc1ncc(-c2cc(-c3ncc(CN4C[C@@H](C)O[C@@H](C)C4)o3)c3cn[nH]c3c2)cc1NS(C)(=O)=O`, the ΔTm was -0.36 °C.

In the case of `CN(C)C(=O)c1sc2nc(N3CCC(S(C)(=O)=O)CC3)cc(C(F)(F)F)c2c1N`, the ΔTm is -0.24 °C and -0.54 °C.
